Laboratory results from PubChem BioAssay AID1159580 (chemical genetic matrix, 2015).
Hit rate of the full screen: of about 5,500 compounds, about 2,000 (36%) were called active. Another 18% or so got no clear call; they are omitted. Rule as the data show it: active = normalized growth mostly below about 0.91 (no sharp cut-off); inconclusive = no clear call, values can overlap the other calls; inactive = mostly above about 0.92. This is one part of the list.

Experiment: chemical genetic growth profiling, strain panel (AID 1159580);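 also: tested at 20 µM; growth read once vehicle control cultures reached saturation at 30 °C; 1 = growth at the plate median or of vehicle wells; lower values mean less growth of the strain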
Settings: S. cerevisiae deletion strains, growth OD

Measured: normalized growth

NC(N)=NOCC[C@H](N)C(=O)O
inactive: locus YAL013W, strain DEP1, stronger effect = lower value 0.991 | locus YAL021C, strain ccr4, stronger effect = lower value 1.01 | locus YAL026C, strain drs2, stronger effect = lower value 1.01 | locus YAL030W, strain snc1, stronger effect = lower value 1 | locus YBL061C, strain skt5, stronger effect = lower value 1.02 | locus YBR009C, strain hhf1, stronger effect = lower value 1.01 | locus YBR021W, strain FUR4, stronger effect = lower value 1 | locus YBR023C, strain chs3, stronger effect = lower value 1.02 | locus YBR171W, strain sec66, stronger effect = lower value 1.02 | locus YBR229C, strain ROT2, stronger effect = lower value 0.993 | locus YBR231C, strain swc5, stronger effect = lower value 1.02 | locus YBR279W, strain paf1, stronger effect = lower value 1.01 | locus YCL011C, strain gbp2, stronger effect = lower value 1.03 | locus YCL016C, strain dcc1, stronger effect = lower value 1.01 | locus YCL029C, strain bik1, stronger effect = lower value 0.983 | locus YCL061C, strain MRC1, stronger effect = lower value 1.01 | locus YCL069W, strain vba3, stronger effect = lower value 1.01 | locus YCR088W, strain abp1, stronger effect = lower value 1.01 | locus YDL005C, strain med2, stronger effect = lower value 1.01 | locus YDL035C, strain GPR1, stronger effect = lower value 0.985 | locus YDL040C, strain nat1, stronger effect = lower value 1.01 | locus YDL074C, strain BRE1, stronger effect = lower value 1.02 | locus YDL101C, strain DUN1, stronger effect = lower value 0.99 | locus YDL134C, strain PPH21, stronger effect = lower value 0.999 | locus YDL185W, strain tfp1, stronger effect = lower value 0.975 | locus YDL192W, strain arf1, stronger effect = lower value 0.983 | locus YDR001C, strain nth1, stronger effect = lower value 1.01 | locus YDR069C, strain doa4, stronger effect = lower value 1.02 | locus YDR101C, strain arx1, stronger effect = lower value 1.01 | locus YDR137W, strain rgp1, stronger effect = lower value 1.01 | locus YDR150W, strain NUM1, stronger effect = lower value 0.984 | locus YDR159W, strain sac3, stronger effect = lower value 1.01 | locus YDR162C, strain NBP2, stronger effect = lower value 1.02 | locus YDR195W, strain ref2 0.996 | locus YDR297W, strain sur2, stronger effect = lower value 1.01 | locus YDR318W, strain mcm21, stronger effect = lower value 0.983 | locus YDR334W, strain swr1, stronger effect = lower value 1.02 | locus YDR335W, strain msn5, stronger effect = lower value 1.01 | locus YDR388W, stronger effect = lower value 0.999 | locus YDR392W, strain spt3, stronger effect = lower value 1.01 | locus YDR502C, strain sam2, stronger effect = lower value 0.995 | locus YEL003W, strain gim4, stronger effect = lower value 1.02 | locus YEL037C, strain rad23, stronger effect = lower value 1.01 | locus YEL061C, strain CIN8 (second series), stronger effect = lower value 1.02 | locus YEL061C, strain CIN8, stronger effect = lower value 0.992 | locus YER015W, strain faa2, stronger effect = lower value 1.01 | locus YER016W, strain bim1, stronger effect = lower value 1.01 | locus YER110C, stronger effect = lower value 0.984 | locus YER111C, strain swi4, stronger effect = lower value 1.01 | locus YER155C, strain BEM2 (second series), stronger effect = lower value 1.01 | locus YER155C, strain BEM2, stronger effect = lower value 0.978 | locus YER167W, strain BCK2, stronger effect = lower value 0.978 | locus YFR010W, strain ubp6, stronger effect = lower value 1.01 | locus YGL078C, strain dbp3, stronger effect = lower value 0.994 | locus YGL086W, strain mad1, stronger effect = lower value 0.978 | locus YGL167C, strain pmr1, stronger effect = lower value 1.01 | locus YGL173C, strain kem1, stronger effect = lower value 1 | locus YGL227W, strain vid30, stronger effect = lower value 1.02 | locus YGL240W, strain doc1, stronger effect = lower value 1.02 | locus YGL248W, strain PDE1, stronger effect = lower value 0.994 | locus YGL253W, strain hxk2, stronger effect = lower value 1.01 | locus YGR078C, strain PAC10, stronger effect = lower value 1.04 | locus YGR135W, strain pre9, stronger effect = lower value 1.03 | locus YGR229C, strain SMI1, stronger effect = lower value 1.02 | locus YGR252W, strain gcn5, stronger effect = lower value 1.01 | locus YHR013C, strain ard1, stronger effect = lower value 1.04 | locus YHR027C, strain rpn1, stronger effect = lower value 1 | locus YHR030C, strain SLT2, stronger effect = lower value 0.978 | locus YHR079C, strain IRE1 (second series), stronger effect = lower value 0.985 | locus YHR094C, strain hxt1, stronger effect = lower value 0.988 | locus YHR129C, strain ARP1, stronger effect = lower value 0.991 | locus YHR142W, strain chs7, stronger effect = lower value 1.03 | locus YHR200W, strain rpn10, stronger effect = lower value 0.986 | locus YIL066C, strain RNR3, stronger effect = lower value 0.979 | locus YIL073C, strain SPO22, stronger effect = lower value 0.915 | locus YIL125W, strain kgd1, stronger effect = lower value 0.992 | locus YIR030C, strain dcg1, stronger effect = lower value 0.98 | locus YJL092W, strain hpr5, stronger effect = lower value 1.01 | locus YJL095W, strain BCK1 (second series), stronger effect = lower value 1.02 | locus YJL095W, strain BCK1, stronger effect = lower value 1.04 | locus YJL115W, strain asf1, stronger effect = lower value 1.01 | locus YJL129C, strain trk1, stronger effect = lower value 1.03 | locus YJL134W, strain LCB3, stronger effect = lower value 0.987 | locus YJL154C, strain vps35, stronger effect = lower value 1.01 | locus YJL164C, strain tpk1, stronger effect = lower value 1.01 | locus YJL166W, strain qcr8, stronger effect = lower value 1.02 | locus YJL168C, strain set2, stronger effect = lower value 0.988 | locus YJL187C, strain SWE1 (second series), stronger effect = lower value 1.01
